# From PubChem BioAssay (NCATS)
# Values joined by “and” are separate entries in the source; they are usually repeats but may differ in a detail not shown here. Equal values may be shown once. Values without a mark were called inactive. Results filed as inconclusive are left out. Entries that show only a call come without a potency. Active and inactive are the calls of the source. Unless noted, calls follow the shape of the dose curve; as a rule, active = well fitted curve in the direction sought with a large enough effect; inconclusive = small, poorly fitted or top-dose-only effect, or another doubt; inactive = no such curve, though single readings can be large; an effect the other way counts as inactive or inconclusive.
# Legend:
# [1] = molecular target: Dual specificity protein kinase CLK4 (Homo sapiens) (UniProt Q9HAZ1); assay: qHTS Assay for Inhibitors of CDC-like Kinase 4 (Kinase-Glo Assay) (AID 1770); conditions: recombinant Clk4, Kinase-Glo ATP depletion luminescence; series mostly up to 66.7 µM; also: nearly all actives have a fitted effect of over 65% in size
# Method in brief: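 Inhibition was judged from remaining ATP, measured by Ultra-Glo luciferase bioluminescence after Clk4 (25 nM) had acted on RS peptide at 1 uM ATP for 4.5 hours, room temperature.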
# [2] = molecular target: Cytochrome P450 3A4 (Homo sapiens) (UniProt P08684); assay: qHTS for inhibitors of CYP3A4 against the NCATS DSHEA and TCM libraries (AID 1919971); conditions: recombinant CYP3A4 enzyme activity, luminescence qHTS; series mostly up to 34.1 µM;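 also: inhibition lowers luminescence from luciferin made by CYP3A4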
# Method in brief: (§1)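 Read-out is luminescence after P450-Glo detection (30 min, RT). Before that: 15 min compound–enzyme preincubation, then 30-45 min reaction with 1x NADPH regeneration solution, substrate concentration isoform-specific.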
# [3] = molecular target: Cytochrome P450 2C9 (Homo sapiens) (UniProt P11712); assay: qHTS for inhibitors of CYP2C9 against the NCATS DSHEA and TCM libraries (AID 1919973); conditions: recombinant CYP2C9 enzyme activity, luminescence; series mostly up to 34.1 µM; also: potency is read from the fitted curve at half-maximal effect;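 as to activity change, negative = inhibition: luminogenic pro-luciferin CYP2C9 substrate turned into luciferin with NADPH regeneration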
# Method in brief: as §1
# [4] = KB-3-1 P-gp reporter qHTS against the NCATS DSHEA and TCM libraries (AID 1919975); conditions: KB-3-1 parental cells, CellTiter-Glo luminescence viability, 72 h; series mostly up to 26.1 µM
# Method in brief: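 72 h exposure of KB-3-1 cells (DMEM, 10% FBS) to DSHEA/TCM samples, concentration-response; cell viability measured as CellTiter-Glo luminescence after 30 min at room temperature.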
# [5] = KB-8-5-11 P-gp reporter qHTS against the NCATS DSHEA and TCM libraries (AID 1919977); conditions: KB-8-5-11 cells; series mostly up to 26.1 µM
# Method in brief: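 Cells were seeded, allowed ~4 h to attach, dosed by pin tool (substance titrations), incubated ~72 h at 37C, then lysed with CellTiter-Glo for 30 min at room temperature before luminescence reading.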
# [6] = qHTS Counterscreen for compound interference against the NCATS DSHEA and TCM libraries (AID 1919978); conditions: firefly luciferase detection reagent interference, luminescence
# Method in brief: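 Read-out is luminescence after 30 min at RT with luciferin detection reagent. Before that, compounds (19.5 nM to 39.8 uM final) sat 15 min at RT with 1 uM D-luciferin or 100 mM potassium phosphate buffer. PTC124 served as intraplate control.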
# [7] = Dual reporter qHTS for agonist of Pregnane X Receptor (hPXR) against the NCATS DSHEA and TCM libraries: Fluorescence readout (AID 1920058); conditions: PXR dual reporter cells; series mostly up to 40 µM
# Method in brief: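 HepG2 hPXR-Luc, 2000 cells/well, 5 h attach; cpds ~24 h, 37 °C/5% CO2; CellTiter-Fluor 1 h; fluor. Ex/Em 405/540 nm = viability.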
# [8] = molecular target: Nuclear receptor subfamily 1 group I member 2 (Homo sapiens) (UniProt O75469); assay: Dual reporter qHTS for antagonist of Pregnane X Receptor (hPXR) against the NCATS DSHEA and TCM libraries: Luminescence Readout (AID 1920060); conditions: hPXR dual reporter cells, luciferase luminescence, antagonist mode; series mostly up to 40 µM
# Method in brief: (§2)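 Rifampicin-stimulated (2 uM final) hPXR-luciferase HepG2 cells were treated for 24 h with DSNP/TCM substances. Viability came from CellTiter-Fluor fluorescence, reporter activity from ONE-Glo luminescence.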
# [9] = Dual reporter qHTS for antagonist of Pregnane X Receptor (hPXR) against the NCATS DSHEA and TCM libraries: Fluorescence Readout (AID 1920061); conditions: PXR dual reporter cells, antagonist mode; series mostly up to 40 µM
# Method in brief: as §2
# [10] = molecular target: Rap guanine nucleotide exchange factor 3 (Homo sapiens) (UniProt O95398); assay: Confirmatory qHTS for antagonist of cAMP-regulated guanine nucleotide exchange factor 3 (EPAC1) (AID 1645880); conditions: EPAC1 Rap1B-BODIPY-GDP exchange, fluorescence; series mostly up to 115 µM; also: nearly all actives have a fitted effect of over 55% in size
# Method in brief: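 Nucleotide exchange uses 100 nM EPAC1, 250 nM RAP1B-BODIPY-GDP and 50 uM GDP, with compounds in a concentration-titration series. After 5 min at room temperature, fluorescence (480 nm ex/540 nm em) is read every 5 min for 30 min. Data are normalized to control ATA and DMSO.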
# [11] = molecular target: Rap guanine nucleotide exchange factor 3 (Homo sapiens) (UniProt O95398); assay: Counterscreen qHTS for antagonist of cAMP-regulated guanine nucleotide exchange factor 3 (EPAC1) (AID 1645888); conditions: Rap1B-BODIPY-GDP nucleotide exchange, fluorescence; series mostly up to 154 µM;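 also: fluorescence loss as bound BODIPY-GDP is released from Rap1B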
# Method in brief: (§3)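 Rap1B–BODIPY-GDP (250 nM) with 50 uM GDP; compounds pin-transferred to 9.74 nM–152 uM final (activator) or from 7.32 nM upwards (inhibitor). Fluorescence Ex/Em 480/540 nm read at 5 and 30 min, then after adding cAMP or buffer, at room temperature.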
# [12] = molecular target: Rap guanine nucleotide exchange factor 3 (Homo sapiens) (UniProt O95398); assay: Counterscreen qHTS for agonist of cAMP-regulated guanine nucleotide exchange factor 3 (EPAC1) (AID 1645889); conditions: EPAC1 Rap1B-BODIPY-GDP exchange, fluorescence; series mostly up to 154 µM; also: nearly all actives have a fitted effect of over 40% in size; also: potency is read from the fitted curve at half-maximal effect
# Method in brief: as §3
# [13] = molecular target: Bile acid receptor (Homo sapiens) (UniProt Q96RI1); assay: qHTS assay for small molecule antagonists of farnesoid X receptor signaling (AID 588526; calls by dose curve); conditions: HEK293T FXR-UAS-bla, beta-lactamase ratio, antagonist mode; series mostly up to 76.7 µM
# Method in brief: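 Antagonist mode: titrated compounds tested against chenodeoxycholic acid stimulation (normalized to 50 uM CDCA and DMSO) in GeneBLAzer HEK293T cells for 16 h. Beta-lactamase read by CCF4 fluorescence; IC50 from Hill fits.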
# [14] = molecular target: Peroxisome proliferator-activated receptor delta (Homo sapiens) (UniProt Q03181); assay: qHTS assay for small molecule antagonists of peroxisome proliferator-activated receptor delta signaling (AID 588535; active = well fitted inhibition curve with a large enough effect in the signal ratio, with a control signal flat, not every such curve was filed as active; the % refers to the signal ratio); conditions: HEK293T PPARd-UAS-bla, beta-lactamase FRET ratio, 18 h; series mostly up to 76.7 µM
# Method in brief: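 Antagonist-mode beta-lactamase reporter (GeneBLAzer PPAR-delta-UAS-bla) in HEK293T cells, 2% charcoal/dextran FBS, 4000 cells/well. Compound titrations, 18 h at 37 C; CCF4 ratio read, IC50 and efficacy from Hill fits.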
# [15] = MultiTox-Fluor Cytotoxicity Assay - LYMP1-001 - Dead Cells (AID 946); conditions: LYMP1-001 lymphoblastoid cells, dead-cell protease fluorescence; series mostly up to 92.2 µM; also: potency is read from the fitted curve at half-maximal effect
# Method in brief: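 In this qHTS, 15 uM tetraoctylammonium bromide defined 100% and DMSO defined basal activity. Lymphoblastoid cells (LYMP1-001, 2500 per well) received compound for 16 hr at 37 C before a fluorogenic dead-cell substrate readout at 485/520 nm.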
# [16] = molecular target: Cytochrome P450 2D6 (Homo sapiens) (UniProt P10635); assay: qHTS for inhibitors of CYP2D6 against the NCATS DSHEA and TCM libraries (AID 1919972); conditions: CYP2D6 enzymatic inhibition, luminescence qHTS; series mostly up to 34.1 µM; also: potency is read from the fitted curve at half-maximal effect
# Method in brief: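 Luminescent P450-Glo read-out of CYP2D6 turnover of a luciferin substrate after NADPH-driven reaction of 30-45 min at room temperature. Compounds were first preincubated 15 min with enzyme at titrated concentrations; quinidine was the intraplate control.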
# [17] = molecular target: Muscarinic acetylcholine receptor M1 (Rattus norvegicus) (UniProt P08482); assay: qHTS Assay for Antagonists of Acetylcholine Muscarinic M1 Receptor: Measurement of IP-One Response (AID 944); conditions: CHO-M1 cells, IP-One HTRF, antagonist mode; series mostly up to 46.1 µM; also: nearly all actives have a fitted effect of over 75% in size; also: potency is read from the fitted curve at half-maximal effect
# Method in brief: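 M1-CHO (rat), 2000 cells/well, overnight recovery; cpd 10 min; carbachol EC80 (200 nM), 30 min, HEPES buffer + 50 mM LiCl pH 7.4; IP-One HTRF, Ex 337, Em 620/665 nm.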
# [18] = molecular target: Androgen receptor (Homo sapiens) (UniProt P10275); assay: qHTS assay for small molecule agonists of androgen receptor signaling (AID 588515; active = well fitted curve in the direction sought with a large enough effect in the signal ratio, with a control signal flat; the % refers to the signal ratio); conditions: AR-UAS-bla HEK293, beta-lactamase ratio, agonist 16 h; hits give high values
# Method in brief: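 EC50 and efficacy came from Hill fits of titrations (up to 92 uM) normalized to 30 nM R1881 as 100% and DMSO as 0%. Compound exposure was 16 h at 37 C on AR-UAS-bla HEK293 cells, with a 405/460/530 nm CCF4 fluorescence read.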
# [19] = molecular target: Androgen receptor (Homo sapiens) (UniProt P10275); assay: qHTS assay for small molecule antagonists of androgen receptor signaling (AID 588516; active = well fitted curve in the direction sought with a large enough effect in the signal ratio, with a control signal flat, not every such curve was filed as active; the % refers to the signal ratio; also: potency is read from the fitted curve at half-maximal effect); conditions: AR-UAS-bla HEK293, beta-lactamase ratio, antagonist mode, 16 h; series mostly up to 76.8 µM
# Method in brief: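 Antagonist-mode qHTS: inhibition of R1881 (10 nM)-driven beta-lactamase expression in GripTite HEK 293 cells is measured after 16 h; values are Hill-derived IC50s normalized between R1881 and DMSO wells.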
# [20] = molecular target: Bile acid receptor (Homo sapiens) (UniProt Q96RI1); assay: qHTS assay for small molecule agonists of farnesoid X receptor signaling (AID 588527; calls by dose curve); conditions: HEK293T FXR-UAS-bla, beta-lactamase ratio, 16 h; hits give high values
# Method in brief: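 Quantitative HTS used FXR-UAS-bla HEK293T cells with 16 h compound incubation at 37 C. EC50 values came from concentration-response curves normalized to chenodeoxycholic acid.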
# Sequence of Peroxisome proliferator-activated receptor delta (Homo sapiens) (Q03181 whole entry, looked up): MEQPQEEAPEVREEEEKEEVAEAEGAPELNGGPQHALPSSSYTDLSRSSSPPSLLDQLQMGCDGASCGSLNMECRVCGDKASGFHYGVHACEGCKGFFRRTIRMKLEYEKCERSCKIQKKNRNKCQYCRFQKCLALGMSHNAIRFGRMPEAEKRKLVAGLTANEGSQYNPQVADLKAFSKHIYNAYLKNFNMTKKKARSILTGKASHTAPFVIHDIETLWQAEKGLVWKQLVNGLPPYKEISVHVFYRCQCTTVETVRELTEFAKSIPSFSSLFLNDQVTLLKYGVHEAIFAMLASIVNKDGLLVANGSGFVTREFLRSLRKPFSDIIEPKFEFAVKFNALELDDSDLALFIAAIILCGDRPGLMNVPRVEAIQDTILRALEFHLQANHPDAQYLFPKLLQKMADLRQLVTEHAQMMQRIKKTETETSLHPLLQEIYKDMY
# Sequence of Cytochrome P450 2C9 (Homo sapiens) (P11712 whole entry, looked up): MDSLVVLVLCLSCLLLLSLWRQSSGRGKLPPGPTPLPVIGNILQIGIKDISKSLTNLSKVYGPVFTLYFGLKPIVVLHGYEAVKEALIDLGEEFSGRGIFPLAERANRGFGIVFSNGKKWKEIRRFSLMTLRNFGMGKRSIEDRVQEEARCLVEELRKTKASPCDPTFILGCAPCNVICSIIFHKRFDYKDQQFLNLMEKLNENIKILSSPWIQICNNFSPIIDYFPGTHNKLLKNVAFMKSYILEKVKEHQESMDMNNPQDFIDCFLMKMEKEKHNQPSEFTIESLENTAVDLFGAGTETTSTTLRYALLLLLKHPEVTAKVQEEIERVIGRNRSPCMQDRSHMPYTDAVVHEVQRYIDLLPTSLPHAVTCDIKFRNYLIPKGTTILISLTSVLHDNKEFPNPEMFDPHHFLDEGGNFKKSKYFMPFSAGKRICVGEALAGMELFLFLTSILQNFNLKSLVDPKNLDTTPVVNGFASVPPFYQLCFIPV
# Sequence of Bile acid receptor (Homo sapiens) (Q96RI1 whole entry, looked up): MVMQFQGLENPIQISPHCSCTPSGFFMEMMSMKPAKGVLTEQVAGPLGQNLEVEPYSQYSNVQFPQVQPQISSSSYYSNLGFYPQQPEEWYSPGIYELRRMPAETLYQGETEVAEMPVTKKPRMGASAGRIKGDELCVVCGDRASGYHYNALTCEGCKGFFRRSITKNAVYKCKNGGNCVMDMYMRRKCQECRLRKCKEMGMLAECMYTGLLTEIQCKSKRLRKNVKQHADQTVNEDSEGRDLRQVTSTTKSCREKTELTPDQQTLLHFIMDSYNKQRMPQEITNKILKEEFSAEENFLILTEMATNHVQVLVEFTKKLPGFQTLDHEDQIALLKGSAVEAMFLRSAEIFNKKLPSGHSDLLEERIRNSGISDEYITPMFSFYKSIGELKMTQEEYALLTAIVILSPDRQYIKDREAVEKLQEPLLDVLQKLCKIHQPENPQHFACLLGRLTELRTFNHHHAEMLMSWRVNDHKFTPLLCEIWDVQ
# Sequence of Rap guanine nucleotide exchange factor 3 (Homo sapiens) (O95398 whole entry, looked up): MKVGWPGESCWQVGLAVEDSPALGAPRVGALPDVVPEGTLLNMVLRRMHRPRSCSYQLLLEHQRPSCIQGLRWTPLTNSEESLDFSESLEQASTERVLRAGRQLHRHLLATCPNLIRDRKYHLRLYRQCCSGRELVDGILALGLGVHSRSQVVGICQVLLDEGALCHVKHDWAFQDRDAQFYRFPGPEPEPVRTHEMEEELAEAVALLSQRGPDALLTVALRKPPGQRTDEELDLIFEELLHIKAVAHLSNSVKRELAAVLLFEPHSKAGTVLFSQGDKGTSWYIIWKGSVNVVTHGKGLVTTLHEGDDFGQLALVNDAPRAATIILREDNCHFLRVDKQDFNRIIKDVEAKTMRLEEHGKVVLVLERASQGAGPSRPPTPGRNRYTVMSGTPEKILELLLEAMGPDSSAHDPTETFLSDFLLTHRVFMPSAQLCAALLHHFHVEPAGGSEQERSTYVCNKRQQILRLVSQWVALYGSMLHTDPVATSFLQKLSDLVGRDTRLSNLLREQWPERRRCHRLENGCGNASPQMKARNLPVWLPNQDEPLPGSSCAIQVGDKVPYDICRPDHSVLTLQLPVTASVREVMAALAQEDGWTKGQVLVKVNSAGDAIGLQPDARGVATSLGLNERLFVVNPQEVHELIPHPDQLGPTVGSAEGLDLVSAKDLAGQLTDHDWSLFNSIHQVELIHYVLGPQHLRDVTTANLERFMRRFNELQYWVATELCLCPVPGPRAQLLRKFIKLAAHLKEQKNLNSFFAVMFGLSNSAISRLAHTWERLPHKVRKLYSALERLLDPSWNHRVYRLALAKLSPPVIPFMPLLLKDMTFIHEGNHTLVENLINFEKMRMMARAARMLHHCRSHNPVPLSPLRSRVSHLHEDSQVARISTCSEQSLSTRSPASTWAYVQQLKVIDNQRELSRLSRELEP
# Sequence of Androgen receptor (Homo sapiens) (P10275 whole entry, looked up): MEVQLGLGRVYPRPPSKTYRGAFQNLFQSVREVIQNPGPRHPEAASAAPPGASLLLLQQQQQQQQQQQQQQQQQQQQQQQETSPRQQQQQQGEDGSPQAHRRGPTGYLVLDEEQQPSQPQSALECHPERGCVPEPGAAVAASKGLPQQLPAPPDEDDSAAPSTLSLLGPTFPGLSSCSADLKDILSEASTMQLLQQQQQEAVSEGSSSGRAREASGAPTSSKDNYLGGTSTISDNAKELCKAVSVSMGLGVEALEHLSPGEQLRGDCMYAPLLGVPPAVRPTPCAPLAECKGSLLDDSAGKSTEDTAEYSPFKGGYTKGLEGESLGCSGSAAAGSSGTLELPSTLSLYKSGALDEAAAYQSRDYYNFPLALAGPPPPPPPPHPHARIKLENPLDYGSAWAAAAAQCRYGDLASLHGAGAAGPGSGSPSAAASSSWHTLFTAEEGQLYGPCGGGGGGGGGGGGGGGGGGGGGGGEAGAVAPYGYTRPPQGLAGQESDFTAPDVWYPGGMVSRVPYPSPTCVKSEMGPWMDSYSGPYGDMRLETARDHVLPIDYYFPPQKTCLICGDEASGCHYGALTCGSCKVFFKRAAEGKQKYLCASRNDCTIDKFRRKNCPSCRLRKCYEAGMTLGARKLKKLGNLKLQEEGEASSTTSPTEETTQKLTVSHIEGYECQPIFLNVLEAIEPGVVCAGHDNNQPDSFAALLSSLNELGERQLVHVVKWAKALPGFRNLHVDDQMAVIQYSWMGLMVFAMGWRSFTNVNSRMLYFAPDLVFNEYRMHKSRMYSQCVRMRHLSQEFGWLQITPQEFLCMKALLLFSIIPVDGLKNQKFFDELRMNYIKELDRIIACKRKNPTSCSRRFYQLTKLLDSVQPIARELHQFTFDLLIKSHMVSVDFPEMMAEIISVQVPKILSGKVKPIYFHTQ
# Sequence of Nuclear receptor subfamily 1 group I member 2 (Homo sapiens) (O75469 whole entry, looked up): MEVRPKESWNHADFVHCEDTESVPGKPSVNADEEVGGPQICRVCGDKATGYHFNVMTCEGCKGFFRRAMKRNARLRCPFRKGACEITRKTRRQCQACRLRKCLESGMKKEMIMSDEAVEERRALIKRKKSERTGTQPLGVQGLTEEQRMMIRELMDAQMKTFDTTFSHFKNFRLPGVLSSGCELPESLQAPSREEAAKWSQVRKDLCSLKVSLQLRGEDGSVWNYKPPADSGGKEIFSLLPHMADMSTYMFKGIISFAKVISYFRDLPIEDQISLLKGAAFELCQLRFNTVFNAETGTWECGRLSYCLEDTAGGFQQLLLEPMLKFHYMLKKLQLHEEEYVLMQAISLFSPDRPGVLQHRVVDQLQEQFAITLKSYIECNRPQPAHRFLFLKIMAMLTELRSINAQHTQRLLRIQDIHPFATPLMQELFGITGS
# Sequence of Cytochrome P450 2D6 (Homo sapiens) (P10635 whole entry, looked up): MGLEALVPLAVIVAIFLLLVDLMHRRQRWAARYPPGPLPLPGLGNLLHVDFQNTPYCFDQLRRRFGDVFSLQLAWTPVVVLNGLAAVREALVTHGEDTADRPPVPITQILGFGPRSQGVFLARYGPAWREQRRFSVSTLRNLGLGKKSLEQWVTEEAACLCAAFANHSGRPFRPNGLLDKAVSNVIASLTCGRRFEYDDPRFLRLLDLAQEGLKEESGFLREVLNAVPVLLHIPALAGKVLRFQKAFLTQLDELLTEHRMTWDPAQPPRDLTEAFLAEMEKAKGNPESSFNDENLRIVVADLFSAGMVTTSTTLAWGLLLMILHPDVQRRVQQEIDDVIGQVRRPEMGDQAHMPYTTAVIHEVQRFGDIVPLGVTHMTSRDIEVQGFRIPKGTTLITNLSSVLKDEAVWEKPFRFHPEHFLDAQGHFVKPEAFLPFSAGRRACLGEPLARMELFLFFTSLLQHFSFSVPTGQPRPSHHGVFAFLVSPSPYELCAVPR
# Sequence of Cytochrome P450 3A4 (Homo sapiens) (P08684 whole entry, looked up, canonical isoform): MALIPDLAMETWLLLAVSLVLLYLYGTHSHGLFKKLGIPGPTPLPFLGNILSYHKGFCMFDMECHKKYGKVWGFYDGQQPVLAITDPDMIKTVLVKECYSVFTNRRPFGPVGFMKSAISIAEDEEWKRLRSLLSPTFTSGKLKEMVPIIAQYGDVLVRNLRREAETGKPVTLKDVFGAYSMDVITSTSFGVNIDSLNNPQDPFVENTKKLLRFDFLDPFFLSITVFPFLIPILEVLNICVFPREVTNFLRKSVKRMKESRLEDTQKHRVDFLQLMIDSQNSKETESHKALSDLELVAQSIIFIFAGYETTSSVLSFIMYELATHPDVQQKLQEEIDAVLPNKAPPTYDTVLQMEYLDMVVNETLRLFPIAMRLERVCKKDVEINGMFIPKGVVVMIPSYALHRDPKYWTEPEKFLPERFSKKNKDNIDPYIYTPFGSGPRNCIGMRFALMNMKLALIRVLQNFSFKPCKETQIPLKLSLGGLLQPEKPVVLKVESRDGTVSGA
smiles,measurement,setting,value
Clc1ccccc1-c1cncnc1NCCc1cnc[nH]1,outcome,[1],inactive
COc1ccc2c(c1O)-c1c(OC)c(OC)cc3c1[C@H](C2)N(C)CC3,Potency,[2],inactive
same,Potency,[3],inactive
same,outcome,[4],inactive
same,Potency,[5],inactive
same,max response,[6],1.18%
same,outcome,[7],inactive
same,outcome,[8],inactive
same,outcome,[9],inactive
CC1=NCCc2c1[nH]c1cc(O)ccc21,Potency,[10],inactive
same,"activity change, negative = inhibition",[11],251% [at 30.8 µM]
same,Potency,[12],12.6 µM (active)
O=C1c2ccccc2-c2cccc3cccc1c23,Potency,[10],inactive
ClC(Cl)=C(c1ccc(Cl)cc1)c1ccc(Cl)cc1,outcome,[13],inactive
same,Potency,[14],inactive
CCNc1nc(Cl)nc(NC(C)C)n1,Potency,[15],inactive
C=CCc1ccc2c(c1)OCO2,Potency,[15],inactive
same,Potency,[2],inactive
same,Potency,[16],inactive
same,Potency,[3],inactive
same,outcome,[4],inactive
same,Potency,[5],inactive
same,max response,[6],0.591%
same,outcome,[7],inactive
same,outcome,[8],inactive
same,outcome,[9],inactive
O=C(OC1CCN(CCCl)CC1)C(c1ccccc1)c1ccccc1,Potency,[17],0.562 µM (active)
same,Potency,[10],inactive
same,"activity change, negative = inhibition",[11],-43.6% [at 30.8 µM]
same,activation,[12],-1.7% [at 30.8 µM]
CNC(=O)O/N=C/C(C)(C)SC,outcome,[13],inactive
same,Potency,[14],inactive
COc1cc2c(cc1O)CC1c3c(cc(O)c(OC)c3-2)CCN1C (stereo not given),Potency,[16],11.2 µM (active)
same,Potency,[3],10 µM (active)
same,outcome,[4],inactive
same,Potency,[5],inactive
same,max response,[6],0.642%
same,outcome,[7],inactive
same,outcome,[8],inactive
same,outcome,[9],inactive
C=CCc1ccc(OC)cc1,Potency,[14],inactive
ClC1=C(Cl)C2(Cl)C3C(Cl)C=CC3C1(Cl)C2(Cl)Cl (stereo not given),Potency,[15],50.1 µM (active)
CCc1cccc(CC)c1N(COC)C(=O)CCl,activation,[18],-10.2% and -10.1%
same,Potency,[19],44.7 µM (active)
same,outcome,[13],inactive
same,activation,[20],-2.1%
O=S1OCC2C(CO1)C1(Cl)C(Cl)=C(Cl)C2(Cl)C1(Cl)Cl (stereo not given),activation,[18],-11.1%
same,Potency,[19],inactive
same,activation,[20],2.02%
C#CCN(C)[C@@H](C)Cc1ccccc1,Potency,[17],inactive
